# In the library only some 4.5% were active in any assay of this set; here they are far more common.
# ssDAF12 agonist: S. stercoralis DAF-12 nuclear receptor activators, primary screen, cell-based, luminescence, HEK293, GRIP1 co-expression, lit1-tk-luc | activation, % at 6.8 µM | 1% of 370,000 active | HEK293 ssDAF-12/GRIP1 lit1-tk-luc reporter; % of 3 µM dafachronic acid response;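 active = activation above the mean over all tested compounds plus 3 SD, cut at about 0.9% in these data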;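 also: 0% = DMSO-only wells and 100% = 3 µM delta7-dafachronic acid wells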
# DAX1 inh-1: DAX1 (NR0B1) inhibitors on StAR promoter, primary screen, cell-based, luminescence, SF-1 (NR5A1), full-length DAX-1 | HEK293T StAR-luciferase reporter, SF-1/DAX-1 repression relief | inhibition, % at 6.8 µM | 1.1% of 370,000 active | AID 652010, 2013;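 active = inhibition above the mean over all tested compounds plus 3 SD, cut at about 3.6% in these data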;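 also: 0% = DAX-1 cells with DMSO and 100% = cells lacking DAX-1 with DMSO; higher inhibition means more luminescence from relief of DAX-1 repression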
# hgDAF12 agonist: H. glycines DAF-12 receptor agonists, primary screen, cell-based, luminescence, HEK293, GAL4 fusion, UAS-luciferase; activation, % at 6.8 µM; Nuclear hormone receptor DAF-12 (Heterodera glycines), GAL4 fusion; HEK293 GAL4-hgDAF12 UAS-luciferase reporter, agonist luminescence; normalized to butyrate control; 1.8% of 370,000 active;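 active = activation above a cutoff set at the mean of all screened compounds plus 3 SD, cut at about 10% in these data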;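 also: 0% = DMSO wells and 100% = sodium butyrate wells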
# hcDAF-12 act: H. contortus DAF-12 nuclear receptor activators, primary screen, cell-based, luminescence, HEK293, lit1-tk-luc reporter | 1.4% of 370,000 active | activation, % at 6.8 µM | AID 652067, 2013 | HEK293 hcDAF-12 lit1-tk-luc reporter; 0% DMSO, 100% Δ7-dafachronic acid;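 active = activation above the mean of all tested compounds plus 3 SD, cut at about 5.5% in these data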;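 also: 100% = response to 3 µM Δ7-dafachronic acid high control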
# GAA850 FXN act: FXN promoter activators, primary screen, cell-based, luciferase luminescence, HEK293 lucGAA850; HEK293 lucGAA850 FXN promoter luciferase reporter, 24 h; percent of 10 µM SAHA response; activation, % at 6 µM; 0.56% of 360,000 active;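 active = activation above the average of all compounds screened plus 3 SD, cutoff fixed separately per campaign, cut at about 7.5% in these data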;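 also: 0% = DMSO wells and 100% = 10 µM SAHA wells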
# DAX1 inh-2: DAX1 (NR0B1) inhibitors, primary screen, cell-based, HEK293, Gal4-DAX1, luciferase luminescence | inhibition, % at 6.75 µM | 0.99% of 340,000 active | HEK293 Gal4-DAX1 luciferase reporter | Nuclear receptor subfamily 0 group B member 1 (Homo sapiens), P51843;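 active = inhibition above the mean over all tested compounds plus 3 SD, cut at about 4.2% in these data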;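 also: 0% = DAX1-transfected cells with DMSO and 100% = empty-vector control cells with DMSO; inhibition shows as a rise in luminescence from relieved DAX1 repression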
# Target sequence (P51843 207-470 limits assumed): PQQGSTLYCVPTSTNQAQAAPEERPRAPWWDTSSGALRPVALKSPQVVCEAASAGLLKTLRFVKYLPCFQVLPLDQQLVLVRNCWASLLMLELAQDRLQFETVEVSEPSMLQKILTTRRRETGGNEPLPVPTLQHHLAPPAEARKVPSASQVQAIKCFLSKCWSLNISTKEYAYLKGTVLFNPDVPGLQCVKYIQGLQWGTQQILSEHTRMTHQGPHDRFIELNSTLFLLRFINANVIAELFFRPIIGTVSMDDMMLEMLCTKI
# DAX1 inh confirm: DAX1 (NR0B1) inhibitors relieving SF-1 repression, confirmation, cell-based, luminescence, HEK293T, full-length DAX-1, SF-1 activated StAR promoter. inhibition, % at 6.8 µM. HEK293T StAR-promoter luciferase reporter, SF-1/DAX-1 repression. 87% of 2,400 active. shares compounds with DAX1 inh-1;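 active = inhibition above the average of every tested compound plus 3 SD, cut at about 3.8% in these data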;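 also: 0% = DAX-1 cells with DMSO and 100% = no DAX-1 control cells with DMSO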
# SF1 mutant ctr: StAR reporter signal changes without DAX1, counter-screen for DAX1 inhibitor project, cell-based, luminescence, AF-2 mutant SF-1, transactivation; 78% of 2,400 active; inhibition, % at 6.8 µM; shares compounds with DAX1 inh-1; HEK293 StAR-luciferase, SF-1 AF2 mutant;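 active = inhibition above the mean of all tested compounds plus 3 SD, cut at about 3% in these data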;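 also: 0% = DAX-1 transfected cells with DMSO and 100% = cells without DAX-1 with DMSO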
# LXRb hcDAF ctr: LXR agonists, Gal4 luciferase reporter, confirmation, counter-screen for hcDAF-12 agonist project, cell-based, luminescence, HEK293, H. contortus campaign | shares compounds with hcDAF-12 act | HEK293 Gal4-LXR tk-luc reporter, 24 h; normalized: DMSO 0%, positive control 100% | activation, % at 6.8 µM | 3,400 tested, under 10 active | AID 743027, 2013;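 active = mean percent activation of the reporter above a cutoff set as the average over tested compounds plus their standard deviation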
# Target sequence (P55055 whole entry, looked up, the tested form may be a part): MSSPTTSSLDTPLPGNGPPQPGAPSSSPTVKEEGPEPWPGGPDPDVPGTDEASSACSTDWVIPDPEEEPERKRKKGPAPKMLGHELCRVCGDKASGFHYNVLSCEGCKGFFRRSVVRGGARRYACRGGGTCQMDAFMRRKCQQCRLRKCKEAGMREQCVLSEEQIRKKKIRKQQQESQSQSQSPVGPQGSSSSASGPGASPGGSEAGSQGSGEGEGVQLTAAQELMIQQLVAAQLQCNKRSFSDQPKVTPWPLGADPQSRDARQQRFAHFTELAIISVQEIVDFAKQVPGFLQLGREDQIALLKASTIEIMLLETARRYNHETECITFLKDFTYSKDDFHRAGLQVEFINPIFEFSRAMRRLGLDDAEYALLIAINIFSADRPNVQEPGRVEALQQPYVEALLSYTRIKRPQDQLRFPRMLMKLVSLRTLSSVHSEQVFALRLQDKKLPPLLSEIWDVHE
# hcDAF12 ag: H. contortus DAF-12 receptor agonists, confirmation, cell-based, luminescence, HEK293, lit1-tk-luc, triplicate. 61% of 3,400 active. HEK293 hcDAF-12 lit1-tk-luc reporter; % of Δ7-dafachronic acid response. activation, % at 6.8 µM. shares compounds with hcDAF-12 act;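 active = mean activation across triplicate tests above the threshold derived from the earlier primary screen, cut at about 5.5% in these data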;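 also: 0% = DMSO only wells and 100% = 3 µM Δ7-dafachronic acid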
# hgDAF12 ag: H. glycines DAF-12 receptor agonists, confirmation, cell-based, luminescence, HEK293, GAL4-LBD fusion; HEK293 GAL4-hgDAF12 luciferase reporter, agonist mode; percent of butyrate response; activation, % at 6.8 µM; shares compounds with hgDAF12 agonist; 80% of 3,300 active;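 active = mean activation over triplicate wells above the hit cutoff derived from the earlier primary screen, cut at about 11% in these data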;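 also: 0% = DMSO low control and 100% = 2 mM sodium butyrate high control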
# LXRb DAF12 ctr: LXR agonists, Gal4 luciferase reporter, confirmation, counter-screen for hgDAF-12 agonist project, cell-based, luminescence, HEK293, H. glycines campaign; shares compounds with hgDAF12 agonist; activation, % at 6.8 µM; 3,300 tested, under 10 active; 24 h;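 active = mean activation of the triplicate above a set limit carried over from the primary screen, none filed active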
# The depositor's hits bear a star; . = not tested or not shown.
SMILES,ssDAF12 agonist,DAX1 inh-1,hgDAF12 agonist,hcDAF-12 act,GAA850 FXN act,DAX1 inh-2,DAX1 inh confirm,SF1 mutant ctr,hgDAF12 ag,LXRb DAF12 ctr,others
COc1cc(OC)c(C(=O)O/N=C(\N)c2ccccn2)cc1OC,-1.3,0.1,1.7,-1.5,1.1,0.9,.,.,.,.,
Cc1ccc(NC(=S)NC(=O)C2CCCCC2)c(Br)c1,0.3,9.8*,18.1*,6.3*,2.2,2.7,7.8*,7.2*,15.2*,0.7,
CC(=O)CC[C@@H]1CC[C@]2(CCCN(C(=O)C3CCCCC3)C2)O1,-0.4,0.2,2.4,1.4,.,.,.,.,.,.,
O=C(N/N=C/c1cccc(O)c1)c1ccc2c(c1)OCCO2,1.1*,19.4*,18.2*,12.8*,2.7,-1.4,17.2*,9.4*,18.3*,1.1,LXRb hcDAF ctr=1.5;hcDAF12 ag=8.5*
Cc1ccc2nc(-c3ccc(NC(=O)CSc4nc(N)cc(=O)[nH]4)cc3)sc2c1,-0.1,4.8*,25.4*,2.8,4.2,4.5*,7.3*,4.0*,18.3*,1.1,
O=C(Nc1ccc(Cl)cc1)[C@@H]1[C@@H]2C(=O)N(c3cccc(F)c3)C(=O)[C@@H]2[C@H]2C=CC=NN21,-0.8,-0.3,2.0,1.1,-1.9,-1.0,.,.,.,.,
CCC(=O)NC(=S)Nc1cccc(NC(=O)c2ccco2)c1,-1.1,-0.8,-1.5,-2.9,0.4,-1.1,.,.,.,.,
O=C(Nc1ccccc1)Nc1c(-c2ccc(F)cc2)nc2ncccn12,-0.5,-1.0,-2.1,-2.8,.,.,.,.,.,.,
Clc1ccc(OCc2cc(-c3ccccc3)no2)c(Cl)c1,0.9*,7.5*,14.6*,7.2*,-2.0,-0.7,9.3*,1.2,6.5,0.9,LXRb hcDAF ctr=1.6;hcDAF12 ag=10.0*
CN(C)c1ccc(C(=S)NCc2ccco2)cc1,0.9*,5.2*,15.9*,7.5*,4.8,-1.6,11.5*,5.6*,20.3*,1.0,LXRb hcDAF ctr=1.6;hcDAF12 ag=10.3*
Cc1cccc(NC(=O)COC(=O)CC2CCCC2)c1C,-0.2,0.1,0.1,1.5,1.4,-1.6,.,.,.,.,
CC1CCC(NC(=O)c2cccn2C)CC1 (stereo not given),0.0,10.0*,15.0*,3.6,-1.1,3.1,13.8*,7.4*,13.7*,0.8,
COc1ccc2c(c1)CCC/C2=N\NC(=O)c1ccoc1C,1.2*,4.6*,24.9*,7.6*,6.3,3.1,5.0*,1.3,4.6,0.1,LXRb hcDAF ctr=-0.1;hcDAF12 ag=0.2
CN(C)S(=O)(=O)Oc1ccc(C(=O)Nc2ccc([N+](=O)[O-])cc2)cc1,-2.1,-1.6,-4.6,-3.2,0.9,-3.8,.,.,.,.,
NC(=O)c1ccsc1NC(=O)c1coc2ccccc2c1=O,-0.3,4.7*,13.7*,1.1,5.1,1.2,11.8*,3.7*,19.0*,0.7,
C=CC[C@@H](CC(=O)N(CCO)Cc1ccccc1)C(=O)N[C@@H](C)COC(=O)[C@@H](CC=C)Cc1ccc(F)cc1,-1.7,-1.4,-4.0,-2.9,-5.5,-0.1,.,.,.,.,
O=C(Nc1ccccn1)c1ccc2c(=O)n3c(nc2c1)CCCCC3,0.5,6.2*,19.5*,4.9,4.2,-0.8,7.7*,3.8*,14.6*,0.7,
Cc1ccn2c(Cc3ccccc3)c(-c3ccc(F)cc3)nc2c1,0.4,5.9*,16.0*,0.1,4.2,1.7,2.7,1.5,11.4*,0.3,
COC(=O)c1cc(S(=O)(=O)N2CCN(C(=O)c3ccco3)CC2)cn1C,-1.0,-0.8,-1.8,-1.4,-0.2,0.2,.,.,.,.,
COc1ccc(NC(=O)c2cc3ccccc3oc2=O)cc1,1.1*,6.7*,22.7*,5.8*,0.6,0.8,3.3,-0.7,10.2,0.6,
Cc1ccc(-c2nc3ccc(C)cn3c2Cc2ccsc2)cc1,0.1,10.7*,17.3*,5.5,.,.,7.0*,3.0*,1.3,0.5,
COc1ccc(CCNC(=O)c2c(N)[nH]c(C(=O)c3ccccc3)c2-c2ccc(N(C)C)cc2)cc1,-2.1,.,-0.2,-3.2,.,.,.,.,.,.,
Cc1n[nH]c(C)c1S(=O)(=O)NCCc1c[nH]c2ccccc12,-0.5,0.3,-2.4,1.2,.,.,.,.,.,.,
Cc1ccc(NC(=O)c2ccn(C)n2)c(Br)c1,0.5,5.9*,14.8*,3.1,5.8,-0.1,13.1*,8.8*,16.5*,0.9,
COc1ccc(-c2cc(C(=O)Nc3ccc(NC(C)=O)cc3)[nH]n2)c(C)c1,-0.6,2.4,9.0,2.4,1.9,.,.,.,.,.,
